Test results from PubChem BioAssay (EPA / NIEHS).
The source made the active and inactive calls. Rule for the calls: active = hit-call score of the fitted dose curve at least 0.9, where 1 is the maximum; inactive = score below 0.9.

read-out: Vascular cell adhesion molecule 1 (VCAM1), VCAM1 (gene 7412); assay: BSK_4H_VCAM1: BioMAP Diversity Plus: 4H Assay for Vascular cell adhesion molecule 1 (VCAM1) Biomarker Activity (AID 2283033); conditions: primary human endothelial cells (HUVEC); actives raise or lower the signal
Experimental: BSK_4H is a cell-based, multiplexed-readout assay that uses umbilical vein endothelium, a human vascular primary cell, with measurements taken at 24 hours after chemical dosing in a 96-well plate.BSK_4H_VCAM1 is an assay component measured in the BSK_4H assay. It measures VCAM-1 antibody related to regulation of gene expression using ELISA technology.Data from the assay component BSK_4H_VCAM1 was analyzed into 1 assay endpoint. This assay endpoint, BSK_4H_VCAM1, was analyzed with bidirectional fitting relative to DMSO as the negative control and baseline of activity. Using a type of binding reporter, gain or loss-of-signal activity can be used to understand changes in the signaling as they relate to the gene VCAM1. Furthermore, this assay endpoint can be referred to as a primary readout, because this assay has produced multiple assay endpoints where this one serves a signaling function. To generalize the intended target to other relatable targets, this assay endpoint is annotated to the cell adhesion molecules intended target family, where the subfamily is Immunoglobulin CAM.
The levels of cell surface (or secreted, indicated by the prefix "s") biomarker endpoints were measured by ELISA. Overt cytotoxicity to cells in confluent adherent cultures (all systems other than the BT system) was assessed by measuring total protein levels using sulforhodamine B (SRB) staining in parallel cultures at the time of biomarker measurements, indicated as SRB endpoints. For proliferation assays for adherent cell types, individual cell types are cultured at sub-confluence and relative cell numbers quantified by SRB staining at time points optimized for each system (48 h: 3C and CASM3C systems; 72 h: BT and HDF3CGF systems; 96 h: SAg system). SRB was performed by staining cells with 0.1% SRB after fixation with 10% TCA and reading wells at 560 nm.Viability and proliferation of PBMC (T cells) was quantified by Alamar Blue reduction for the SAg and BT systems. For PBMC viability (referred to as PBMC Cytotoxicity within the assay endpoint names), cells were plated (75,000/well in a 96-well plate) and then chemical samples added for 1 h before addition of activators, SEB and TSST-1 (20 ng/mL final concentration each). Cells were incubated for 90 h. Then, Alamar Blue (20 uL/well) (Invitrogen, Cat DAL1100) was added for 6 h, and the plates were read with a fluorescence microplate reader at 546/580 nm (excitation/emission). For PBMC proliferation, cells were plated and activated as above but incubated for only 16 h prior to addition of Alamar Blue. Plates were read after 6 h.

SMILES | outcome | AC50
CC1(C)C(C(=O)OC(C#N)c2cccc(Oc3ccccc3)c2)C1(C)C (stereo not given) | inactive | –
COC(=O)N(C(=O)N1CO[C@@]2(C(=O)OC)Cc3cc(Cl)ccc3C2=N1)c1ccc(OC(F)(F)F)cc1 | inactive | –
N#Cc1c[nH]cc1-c1cccc2c1OC(F)(F)O2 | – | 20 µM (active)
CCN(CC)C(=O)C(C)Oc1cccc2ccccc12 (stereo not given) | inactive | –
CCSC(=O)N1CCCCCC1 | inactive | –
CN=C=S | inactive | –
Cc1nc(N(C)C)nc(OC(=O)N(C)C)c1C | inactive | –
N#Cc1c(Cl)cccc1Cl | inactive | –
CCNC(=O)NC(=O)C(C#N)=NOC | inactive | –
COP(=O)(OC)O/C(C)=C/C(=O)N(C)C | inactive | –
O=C(Nc1ccccc1-c1ccc(Cl)cc1)c1cccnc1Cl | inactive | –
CC(C)Oc1cccc(NC(=O)c2ccccc2C(F)(F)F)c1 | inactive | –
COP(=S)(OC)Oc1ccc([N+](=O)[O-])c(C)c1 | inactive | –
CCOP(=S)(OCC)Oc1nc(Cl)n(C(C)C)n1 | inactive | –
CS(=O)(=O)c1cc(C(F)(F)F)ccc1C(=O)c1cnoc1C1CC1 | inactive | –
C=CCOC(=O)C(C)(C)OC(=O)c1cc(-n2c(=O)cc(C(F)(F)F)n(C)c2=O)ccc1Cl | inactive | –
Cc1cc(C)nc(Nc2ccccc2)n1 | inactive | –
Nc1cnn(-c2ccccc2)c(=O)c1Cl | inactive | –
CC1(C)CON(Cc2ccccc2Cl)C1=O | inactive | –
CCCCC(O)(Cn1cncn1)c1ccc(Cl)cc1Cl (stereo not given) | inactive | –

SMILES | outcome | AC50
CC(C)C1(C)N=C(c2ncccc2C(=O)O)NC1=O (stereo not given) | inactive | –
CCOc1cc(C(C)(C)C)ccc1C1COC(c2c(F)cccc2F)=N1 (stereo not given) | – | 37.4 µM (active)
COC(=O)c1c(C(F)F)nc(C(F)(F)F)c(C2=NCCS2)c1CC(C)C | – | 20 µM (active)
CNC(=O)Oc1cccc2ccccc12 | – | 20 µM (active)
CC(C)N1C(=O)N(c2ccccc2)CSC1=NC(C)(C)C | – | 29.8 µM (active)
COC(=O)NC(=S)Nc1ccccc1NC(=S)NC(=O)OC | – | 0.312 µM (active)
CCOc1nc(F)cc2nc(S(=O)(=O)Nc3c(Cl)cccc3Cl)nn12 | inactive | –
CC(C)Nc1nc(Cl)nc(NC(C)C)n1 | inactive | –
CCCC(=NOCC)C1=C(O)CC(CC(C)SCC)CC1=O (stereo not given) | inactive | –
O=P(O)(O)CCCl | inactive | –
CO/N=C(/C1=NOCCO1)c1ccccc1Oc1ncnc(Oc2ccccc2Cl)c1F | inactive | –
CNC(=O)N(C)c1nnc(C(C)(C)C)s1 | inactive | –
Cc1c(COC(=O)[C@@H]2[C@H](/C=C(\Cl)C(F)(F)F)C2(C)C)cccc1-c1ccccc1 | – | 3.91 µM (active)
Cc1ccc(N=CN(C)C=Nc2ccc(C)cc2C)c(C)c1 | – | 29.5 µM (active)
COC(=O)NS(=O)(=O)c1ccc(N)cc1 | inactive | –
CCC(C)n1c(=O)[nH]c(C)c(Br)c1=O (stereo not given) | inactive | –
CC(C)NC(=O)N1CC(=O)N(c2cc(Cl)cc(Cl)c2)C1=O | inactive | –
CCOP(=O)(OCC)Oc1nc(Cl)c(Cl)cc1Cl | – | 26.7 µM (active)
COc1ccc(-c2ccccc2)cc1NNC(=O)OC(C)C | inactive | –
C=C(C)CN(CC)c1c([N+](=O)[O-])cc(C(F)(F)F)cc1[N+](=O)[O-] | inactive | –
